# From the supplement of paper PMC4166925
# ± gives the standard deviation of the averaged measurements. Over roughly 33,000 sequences, “E-score (dimensionless, -0.5 to 0.5)” has its median near -0.046; the highest 2% begin near 0.36. This excerpt belongs to a sample that is enriched for the highest values.
# Tested on: T1, SpTbr T-box DNA-binding domain (GST fusion)
# T1 sequence: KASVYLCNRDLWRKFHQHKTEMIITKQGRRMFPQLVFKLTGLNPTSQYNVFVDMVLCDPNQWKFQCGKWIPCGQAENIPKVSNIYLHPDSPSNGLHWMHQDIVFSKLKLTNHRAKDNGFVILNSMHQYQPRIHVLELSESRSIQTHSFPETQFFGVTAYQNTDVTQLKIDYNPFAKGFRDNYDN
# Assay: PBM E-score of 8-mer (E-score (dimensionless, -0.5 to 0.5)); Tbr is Tbrain of the sea star Patiria miniata (Pm) or the sea urchin Strongylocentrotus purpuratus (Sp); higher = stronger binding preference
# Conditions: the construct has about 5 more residues each side
# Summary of the method: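 Using the Universal PBM Analysis Suite, every ungapped 8-mer received an enrichment E-score averaged over duplicate arrays. Probe intensities came from double-stranded Universal Agilent oligonucleotide arrays incubated with 200 nM GST-fused Tbr T-box DNA-binding domain in PBS (pH 7.5). That protein was expressed in BL21 E. coli at 20 °C and purified by glutathione affinity chromatography.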
row,Sequence,PBM E-score of 8-mer
1,CCTGTGAG,0.24582 ± 4.2e-05
2,AAGTGAAG,0.13 ± 0.049
3,ACGGTGTA,0.137 ± 0.026
4,CAGGCGTC,0.236 ± 0.056
5,ATCACCTA,0.321 ± 0.065
6,AGCGAACA,0.078 ± 0.037
7,AACCTACC,-0.182 ± 0.056
8,ATTAGCAC,0.368 ± 0.038
9,GCACATCC,0.137 ± 0.0032
10,GTCTCACA,0.382 ± 0.0069
11,TAACCCTA,-0.15553 ± 2.1e-05
12,CAAGGTGA,0.392 ± 0.0089
13,ACGTTAAC,0.255 ± 0.013
14,ACTGTTAG,0.195 ± 0.048
15,ATCGCTCG,-0.0361 ± 0.046
16,TACCTACA,-0.24 ± 0.016
17,CACACATG,0.383 ± 0.021
18,AGTTAGAT,-0.191 ± 0.0088
19,ACCTGTCG,0.37 ± 0.011
20,ATTCAAGG,-0.262 ± 0.017
21,ACGTATGC,0.0191 ± 0.0035
22,AAAGTGAC,0.367 ± 0.032
23,ACACTTCC,0.417 ± 0.016
24,CATGCGCG,0.221 ± 0.023
25,CTGTGATA,0.23 ± 0.055

row,Sequence,PBM E-score of 8-mer
1,ACTGCGAA,0.332 ± 0.018
2,ACGTCCTA,-0.17 ± 0.032
3,AAGGGTAT,-0.121 ± 0.02
4,AACACGAT,0.291 ± 0.022
5,CAGTGTGA,0.393 ± 0.0076
6,GAGCAAGA,-0.187 ± 0.011
7,GGTGCCTA,0.0923 ± 0.1
8,CCGGACGA,-0.223 ± 0.017
9,GAGTGTAC,-0.0659 ± 0.019
10,CATCTGTA,-0.0572 ± 0.038
11,CACCTGTA,0.331 ± 0.036
12,AACTGTGA,0.376 ± 0.011
13,ATCACGCA,0.19 ± 0.026
14,GATGTCAA,0.197 ± 0.0064
15,CCACATTC,0.14 ± 0.06
16,CAGGTGTC,0.4679 ± 0.0019
17,GGTCACAA,0.2073 ± 0.00096
18,CAGCCAAC,0.106 ± 0.037
19,AGTGTCAC,0.43943 ± 0.00026
20,CACCTAGA,0.294 ± 0.073
21,AAACTTGC,0.102 ± 0.0067
22,GACCTTGA,-0.145 ± 0.019
23,CAACTCTA,-0.0379 ± 0.031
24,ATACCTGG,0.0363 ± 0.063
25,CTAGTTTA,-0.132 ± 0.14

row,Sequence,PBM E-score of 8-mer
1,CTGTGGTC,-0.0438 ± 0.0053
2,AGCAGAGA,-0.259 ± 0.039
3,CAGCCGGA,0.05 ± 0.018
4,CTCTCACA,0.3477 ± 0.0025
5,CACCTTTA,0.414 ± 0.0042
6,TGCGAACA,0.419 ± 0.015
7,CGTAACAC,0.3104 ± 0.0022
8,ACAACACT,0.345 ± 0.0051
9,GGCGACAA,0.3676 ± 0.0007
10,CGTCACAC,0.43 ± 0.011
11,AGACTTTG,-0.0212 ± 0.042
12,GCGAGAGA,0.203 ± 0.061
13,CTGTGAAG,0.296 ± 0.027
14,CCTCGCAG,0.128 ± 0.0015
15,GGTGGCAC,0.3544 ± 0.0029
16,AGTAGGTA,-0.00286 ± 0.076
17,GTTCAATA,-0.174 ± 0.0066
18,GCGTGAAC,0.456 ± 0.0075
19,GCACCTGC,0.388 ± 0.024
20,CAGAAACC,-0.106 ± 0.08
21,ATGTGCCA,0.374 ± 0.01
22,GCTGAGAA,0.26 ± 0.048
23,CAGAGAGA,-0.036 ± 0.025
24,CGTTAACG,0.372 ± 0.0041
25,AAGTGTAC,0.00907 ± 0.056

row,Sequence,PBM E-score of 8-mer
1,ACTCACAG,0.313 ± 0.011
2,CATTTTCA,0.0656 ± 0.088
3,CGTGCTAC,0.128 ± 0.0037
4,CTATCCTA,-0.171 ± 0.0083
5,CGTTAAAA,0.0585 ± 0.1
6,ACGCAGGC,-0.149 ± 0.011
7,CACCTTTC,0.379 ± 0.024
8,AAGTTTAT,-0.141 ± 0.074
9,ATAGAGCG,-0.0811 ± 0.011
10,ACACCCGC,0.3794 ± 0.0031
11,AGTGCCAC,0.25 ± 0.013
12,ATGATAAC,0.092 ± 0.059
13,AAGTGAGA,0.4 ± 0.018
14,CGACTGCA,-0.155 ± 0.0016
15,CTGTGTCA,0.247 ± 0.015
16,GTGGCCGA,0.0547 ± 0.071
17,TGACACCA,0.419 ± 0.0076
18,ATCACATC,0.109 ± 0.02
19,CCGCCTCG,-0.0478 ± 0.058
20,CGCTTGAC,0.136 ± 0.0033
21,GGCTAACA,0.235 ± 0.024
22,ATTTCGCG,0.389 ± 0.016
23,TATTCTCA,0.264 ± 0.061
24,AACACCAC,0.344 ± 0.015
25,AGCACCTA,0.409 ± 0.0069

row,Sequence,PBM E-score of 8-mer
1,ATACTTGG,-0.22 ± 0.046
2,CGTTGTGA,0.162 ± 0.028
3,ATCGCGAA,0.367 ± 0.032
4,TGGGGTAA,-0.1604 ± 0.001
5,AATTCACA,0.297 ± 0.035
6,ACCGTCAT,0.0989 ± 0.0085
7,CCACCATC,0.0489 ± 0.024
8,TAGTGCCA,0.195 ± 0.009
9,ACAGATGT,0.152 ± 0.018
10,GAGTGCCA,0.20475 ± 0.00018
11,GCGCGCGA,0.316 ± 0.041
12,TGGTGCAA,0.214 ± 0.0077
13,GCTCGCAC,0.4252 ± 0.0014
14,ATGCGACA,0.285 ± 0.0073
15,CGCTACCA,0.271 ± 0.0082
16,ATTGTCAA,0.225 ± 0.019
17,GGAGACAC,0.193 ± 0.045
18,CGTTGGGA,-0.121 ± 0.024
19,ATGTCAGA,-0.15 ± 0.011
20,ATCCAGAG,-0.25 ± 0.021
21,AACCTAGG,-0.0376 ± 0.091
22,GTTGACGA,0.279 ± 0.0033
23,AGCGCGAT,0.276 ± 0.009
24,AGTTCCAT,0.00979 ± 0.0044
25,ATTCAAAT,-0.0886 ± 0.04

row,Sequence,PBM E-score of 8-mer
1,AATCACAC,0.457 ± 0.011
2,AGTTGCGA,0.3999 ± 0.00081
3,CACACATA,0.3998 ± 0.0028
4,CACACGTC,0.451 ± 0.0092
5,CGGTGTCC,-0.0339 ± 0.0071
6,AGACGACT,-0.202 ± 0.093
7,ACAGTGTA,0.0565 ± 0.017
8,CGATGTGA,0.183 ± 0.017
9,GAGTTAGC,0.0856 ± 0.074
10,AACCACTG,-0.317 ± 0.011
11,ACGTGTTA,0.431 ± 0.015
12,CAGTGTAA,0.0331 ± 0.071
13,AAAGTGCG,0.337 ± 0.006
14,AGGCAGAT,-0.0669 ± 0.075
15,TACGACCA,-0.249 ± 0.12
16,CTGGCCCC,-0.113 ± 0.035
17,CGTGACAA,0.364 ± 0.0037
18,AGCTAACT,-0.27 ± 0.067
19,TCCATCGA,-0.0839 ± 0.076
20,CTGTGTGA,0.341 ± 0.0081
21,TACGCCTA,0.0945 ± 0.018
22,ATAACACG,0.303 ± 0.033
23,CCTCAAGA,-0.0881 ± 0.046
24,GCCTCCGA,-0.0614 ± 0.071
25,GCATGTCC,-0.0875 ± 0.095

row,Sequence,PBM E-score of 8-mer
1,CAAGTGCG,0.395 ± 0.02
2,GGAGCGCC,0.0178 ± 0.0015
3,CTGTGACA,0.31 ± 0.011
4,CAAGTGGG,0.265 ± 0.022
5,AGCTTTCA,-0.132 ± 0.045
6,CAAGTGCC,0.266 ± 0.0062
7,CAACTCTG,0.225 ± 0.013
8,GAAGTCGA,0.107 ± 0.051
9,AGCGTGAT,0.28 ± 0.022
10,CCCACACC,0.438 ± 0.033
11,ATTCTGTG,-0.0566 ± 0.036
12,ACTGTCTG,0.126 ± 0.021
13,ATTCACGA,0.288 ± 0.047
14,ACGACAAC,0.2279 ± 0.0012
15,ATTCGCAA,0.29 ± 0.016
16,GCGCGATA,0.288 ± 0.014
17,CTCACTGC,0.0922 ± 0.076
18,CAAAGGTC,-0.105 ± 0.028
19,AGTTGTGG,0.164 ± 0.06
20,AACCTCTG,-0.137 ± 0.075
21,AGCACTTG,0.168 ± 0.018
22,CTGGCACC,0.367 ± 0.018
